# Measurements from ChEMBL document CHEMBL3988442, “University of Dundee, Small-Polar-MMV Screening Library” (2021).
# Tested on: Trypanosoma cruzi
# Test: Trypanosoma cruzi phosphomannomutase and mannose-1-phosphate guanylyltransferase assay
# Format: functional
# Parameters: scale not given: direction of the effect not stated beside the values
# Conditions: 10 µM
row,SMILES,Percent Effect
1,CC(C(=O)Nc1ccc(N2CCCC2)nc1)n1ccnc1 (stereo not given),0.0943%
2,O=C1N(Cc2ccccc2F)CCCC12CCN(C1CCSCC1)C2 (stereo not given),-1.46%
3,Cn1cc(CN2CC3(CCN(C(=O)c4ccoc4)C3)C2)cn1,-3.77%
4,CCOC(=O)NC(CNC(=O)CCc1ccccn1)CC(C)C (stereo not given),3.62%
5,Cc1ccc(C2CSCCN2C(=O)C2=CCCC2)o1 (stereo not given),0.684%
6,Cc1nc(Nc2nccs2)cc(C2CCCN2C2CCOCC2)n1 (stereo not given),4.35%
7,COCc1cn([C@@H]2c3ccccc3C3(CCNCC3)[C@H]2O)nn1,6.71%
8,N#Cc1ccc(F)c(CN2CCCC2Cn2cnc3ccccc32)c1 (stereo not given),-3.81%
9,O=C(CCCc1ncc(-c2ccccc2)o1)N1CCN(CCO)CC1,-1.04%
10,CCn1cnnc1CNC(=O)N(C)Cc1ccc2c(c1)OCCO2,0.66%
11,COCCNC(=O)C(C)n1cc(Br)cn1 (stereo not given),0.492%
12,CCn1nc(CC(C)C)cc1C(=O)N1C[C@H](O)[C@@H](N2CCCCC2)C1,6.33%
13,O=C(CN1CCC(c2ccnn2CCO)CC1)NCc1cccs1,1.23%
14,CCOc1ccc(CC(=O)N2CCN(c3nccn3C)CC2)cc1,-5.62%
15,O=C(C1CC1)N1CCCC1C1CCN(Cc2ccccc2)CC1 (stereo not given),0.682%
16,Cc1nc(C)n(CC2CN(c3ccc(C#N)cn3)CCO2)n1 (stereo not given),5.88%
17,COc1cc(N2C[C@@H]3COC[C@]3(COCc3cccc(C)n3)C2)ncn1,4.79%
18,COCCN1CCC2(CC1)CC(COC)N(c1ncccn1)C2 (stereo not given),1.48%
19,O=C(CCOCc1ccccc1)N1CCCC1c1noc(C2CC2)n1 (stereo not given),1.23%
20,CS(=O)(=O)NCC1CCCN(Cc2ccc(F)c3cccnc23)C1 (stereo not given),-2.06%
